In the supplement of paper PMC9262897, “Low-cost anti-mycobacterial drug discovery using engineered E. coli” (Nature Communications, 2022):
Counter-ions that a name gives are not always drawn. ± gives the standard deviation of the averaged measurements.

Columns and labels:
Assay in all cases: growth (OD600 after 10 h); higher = more growth (less inhibition)
[1] = system: E. coli TESEC Alr+ wild-type control; details: compound 0.1 mM; raw OD600 reference: median of DMSO wells 0.241, cell-free background 0.041
Protocol: (§1)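 TESEC Mtb Alr E. coli, or the Alr+ wild-type control, in 384-well plates with Prestwick library compounds at 0.1 mM and 1% DMSO, across arabinose induction levels of 1E3 to 1E7 nM. Growth is read as OD600 after 10 h at 37 °C in triplicate biological replicates.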

E. coli TESEC Mtb Alr [2] = details: compound 0.1 mM
Protocol: as §1

E. coli TESEC Mtb Asd = details: compound 0.1 mM
Protocol: (§2)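 TESEC E. coli strains in which the native enzyme is deleted and replaced by arabinose-inducible Mtb Asd, DapB, CysH or TrpD, each grown in its selective medium. Strains were screened against the Prestwick library at 0.1 mM and 1% DMSO in 384-well format at low and high arabinose induction. Growth is read as OD600 after 10 h in triplicate.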

E. coli TESEC Mtb DapB = details: compound 0.1 mM
Protocol: as §2

[3] = system: E. coli TESEC Alr+ wild-type control; details: compound 0.1 mM; raw OD600 reference: median of DMSO wells 0.49, cell-free background 0.052
Protocol: (§3)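 TESEC Mtb Alr E. coli (ΔaraC ΔtolC ΔentC Δalr ΔdadX, arabinose-inducible Mtb Alr) or the Alr+ wild-type control strain, grown in defined M9-fructose medium without D-alanine in 96-well plates with Prestwick library compounds at 0.1 mM and 1% DMSO. Low Alr induction is 0.1 µM arabinose and high induction is 10 mM arabinose.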

E. coli TESEC Mtb Alr [4] = details: compound 0.1 mM; remark: listed apart in the source
Protocol: as §3

[5] = arabinose 1000 nM, raw OD600 reference: median of DMSO wells 0.294, cell-free background 0.041
[6] = arabinose 10000 nM, raw OD600 reference: median of DMSO wells 0.264, cell-free background 0.041
[7] = arabinose 100000 nM, raw OD600 reference: median of DMSO wells 0.201, cell-free background 0.041
[8] = arabinose 1000000 nM, raw OD600 reference: median of DMSO wells 0.193, cell-free background 0.041
[9] = arabinose 10000000 nM, raw OD600 reference: median of DMSO wells 0.146, cell-free background 0.041
[10] = arabinose induction (level): High, raw OD600 reference: median of DMSO wells 0.331, cell-free background 0.041
[11] = arabinose induction (level): Low, raw OD600 reference: median of DMSO wells 0.417, cell-free background 0.041
[12] = arabinose induction (level): High, raw OD600 reference: median of DMSO wells […], cell-free background 0.041
[13] = arabinose induction (level): Low, raw OD600 reference: median of DMSO wells 0.227, cell-free background 0.041
[14] = arabinose 100 nM, raw OD600 reference: median of DMSO wells 0.413, cell-free background 0.052
[15] = arabinose 10000000 nM, raw OD600 reference: median of DMSO wells […], cell-free background 0.052

Compound | growth [1] | growth (E. coli TESEC Mtb Alr [2]; [5]) | growth (E. coli TESEC Mtb Alr [2]; [6]) | growth (E. coli TESEC Mtb Alr [2]; [7]) | growth (E. coli TESEC Mtb Alr [2]; [8]) | growth (E. coli TESEC Mtb Alr [2]; [9]) | growth (E. coli TESEC Mtb Asd; [10]) | growth (E. coli TESEC Mtb Asd; [11]) | growth (E. coli TESEC Mtb DapB; [12]) | growth (E. coli TESEC Mtb DapB; [13]) | growth [3] | growth (E. coli TESEC Mtb Alr [4]; [14]) | growth (E. coli TESEC Mtb Alr [4]; [15])
CC[N+](CC)(CC(=O)Nc1c(C)cccc1C)Cc1ccccc1 [Denatonium benzoate] | 0.216 ± 0.0039 | 0.27 ± 0.0093 | 0.254 ± 0.006 | 0.182 ± 0.034 | 0.173 ± 0.014 | 0.132 ± 0.0092 | 0.401 ± 0.018 | 0.46 ± 0.0089 | 0.189 ± 0.015 | 0.224 ± 0.024 | 0.439 ± 0.016 | 0.402 ± 0.018 | 0.338 ± 0.02
C[N+]1(C)CCC(OC(=O)C(O)(c2ccccc2)C2CCCC2)C1 (configuration not stated) [Glycopyrrolate] | 0.223 ± 0.0096 | 0.301 ± 0.0095 | 0.267 ± 0.0065 | 0.185 ± 0.021 | 0.1866 ± 0.001 | 0.138 ± 0.0078 | 0.337 ± 0.055 | 0.425 ± 0.04 | 0.194 ± 0.025 | 0.196 ± 0.011 | 0.575 ± 0.12 | 0.408 ± 0.0092 | 0.335 ± 0.014
Clc1ccc(CSC(Cn2ccnc2)c2ccc(Cl)cc2Cl)cc1 (configuration not stated) [Sulconazole nitrate] | 0.0579 ± 0.0028 | 0.0534 ± 0.0013 | 0.0668 ± 0.0017 | 0.0542 ± 0.00071 | 0.0669 ± 0.0011 | 0.0556 ± 0.0041 | 0.0615 ± 0.0029 | 0.0557 ± 0.0015 | 0.0605 ± 0.00098 | 0.0607 ± 0.0018 | 0.0607 ± 0.0028 | 0.0787 ± 0.039 | 0.0898 ± 0.0077
COc1ccc(NS(=O)(=O)c2ccc(N)cc2)nn1 [Sulfamethoxypyridazine] | 0.2402 ± 0.0024 | 0.296 ± 0.011 | 0.236 ± 0.0055 | 0.226 ± 0.024 | 0.181 ± 0.0072 | 0.141 ± 0.0061 | 0.355 ± 0.042 | 0.393 ± 0.016 | 0.203 ± 0.012 | 0.22 ± 0.01 | 0.459 ± 0.011 | 0.408 ± 0.0075 | 0.367 ± 0.018
CN(C)CCC(c1ccc(Br)cc1)c1ccccn1 (configuration not stated) [Brompheniramine maleate] | 0.218 ± 0.0069 | 0.293 ± 0.0063 | 0.264 ± 0.0057 | 0.209 ± 0.037 | 0.162 ± 0.0032 | 0.15 ± 0.008 | 0.179 ± 0.0086 | 0.302 ± 0.079 | 0.179 ± 0.01 | 0.253 ± 0.025 | 0.45 ± 0.043 | 0.398 ± 0.011 | 0.339 ± 0.02
CNC(C)CCC=C(C)C (configuration not stated) [Isometheptene mucate] | 0.259 ± 0.012 | 0.314 ± 0.0099 | 0.266 ± 0.011 | 0.21 ± 0.025 | 0.177 ± 0.0051 | 0.1478 ± 0.0012 | 0.228 ± 0.035 | 0.397 ± 0.096 | 0.22 ± 0.0027 | 0.246 ± 0.018 | 0.51 ± 0.055 | 0.405 ± 0.017 | 0.314 ± 0.02
CC(N/C(=N\C#N)Nc1ccncc1)C(C)(C)C (configuration not stated) [Pinacidil] | 0.223 ± 0.015 | 0.274 ± 0.011 | 0.257 ± 0.0097 | 0.219 ± 0.0078 | 0.137 ± 0.0036 | 0.138 ± 0.0067 | 0.369 ± 0.037 | 0.412 ± 0.03 | 0.19 ± 0.012 | 0.232 ± 0.022 | 0.446 ± 0.031 | 0.405 ± 0.012 | 0.359 ± 0.036
Nc1nc2c(ncn2COCCO)c(=O)[nH]1 [Acyclovir] | 0.255 ± 0.014 | 0.287 ± 0.021 | 0.2708 ± 0.0022 | 0.239 ± 0.019 | 0.196 ± 0.014 | 0.139 ± 0.0044 | 0.374 ± 0.016 | 0.416 ± 0.047 | 0.206 ± 0.005 | 0.26 ± 0.024 | 0.47 ± 0.04 | 0.413 ± 0.011 | 0.355 ± 0.029
CSc1nc2cc(Cl)c(Oc3cccc(Cl)c3Cl)cc2[nH]1 [Triclabendazole] | 0.0427 ± 0.0024 | 0.0531 ± 0.0014 | 0.0802 ± 0.002 | 0.0447 ± 0.0021 | 0.0733 ± 0.012 | 0.04873 ± 5.8e-05 | 0.0558 ± 0.0083 | 0.0583 ± 0.0045 | 0.0562 ± 0.0033 | 0.0542 ± 0.0043 | 0.0897 ± 0.0096 | 0.0864 ± 0.011 | 0.137 ± 0.014
COc1ccc(CN(CCN(C)C)c2ccccn2)cc1 [Pyrilamine maleate] | 0.2136 ± 0.002 | 0.269 ± 0.018 | 0.263 ± 0.0074 | 0.179 ± 0.008 | 0.154 ± 0.0054 | 0.135 ± 0.0052 | 0.206 ± 0.052 | 0.426 ± 0.034 | 0.188 ± 0.017 | 0.211 ± 0.029 | 0.528 ± 0.077 | 0.3958 ± 0.0033 | 0.321 ± 0.015
COc1ccccc1N1CCN(CCCCNC(=O)c2ccc3ccccc3c2)CC1 | 0.149 ± 0.0027 | 0.179 ± 0.013 | 0.2704 ± 0.0024 | 0.195 ± 0.019 | 0.124 ± 0.0029 | 0.182 ± 0.0013 | 0.156 ± 0.0093 | 0.265 ± 0.013 | 0.188 ± 0.017 | 0.2 ± 0.012 | 0.374 ± 0.0092 | 0.398 ± 0.0097 | 0.181 ± 0.024
Clc1ccc(C(Cn2ccnc2)OCc2csc3c(Cl)cccc23)c(Cl)c1 (configuration not stated) [Sertaconazole nitrate] | 0.0563 ± 0.0014 | 0.0558 ± 0.0094 | 0.07 ± 0.0042 | 0.057 ± 0.0028 | 0.06457 ± 0.00042 | 0.0588 ± 0.0084 | 0.0594 ± 0.0039 | 0.0635 ± 0.0047 | 0.0687 ± 0.0033 | 0.0671 ± 0.0089 | 0.129 ± 0.036 | 0.12 ± 0.024 | 0.123 ± 0.0052
O=C(NCCN1CCOCC1)c1ccc(Cl)cc1 [Moclobemide] | 0.233 ± 0.0068 | 0.287 ± 0.0083 | 0.25 ± 0.0059 | 0.225 ± 0.032 | 0.177 ± 0.013 | 0.136 ± 0.0024 | 0.323 ± 0.11 | 0.395 ± 0.14 | 0.191 ± 0.0078 | 0.217 ± 0.025 | 0.615 ± 0.038 | 0.416 ± 0.0096 | 0.338 ± 0.009
C[C@]12CC[C@@H]3c4ccc(O)cc4CC[C@H]3[C@@H]1CC[C@@H]2O [Estradiol-17 beta] | 0.125 ± 0.012 | 0.118 ± 0.052 | 0.214 ± 0.0069 | 0.157 ± 0.011 | 0.129 ± 0.0023 | 0.141 ± 0.0021 | 0.199 ± 0.0073 | 0.22 ± 0.0098 | 0.196 ± 0.0064 | 0.204 ± 0.012 | 0.43 ± 0.017 | 0.399 ± 0.012 | 0.218 ± 0.0046
